The list is not random: actives were taken first. Their share in the collection is about 3.5%.
GPR151 activ = activators of human GPR151, primary screen, cell-based, PathHunter beta-arrestin, luminescence. PathHunter beta-arrestin GPR151 cells. AID 1508602, 2020. G-protein coupled receptor 151 (Homo sapiens), Q8TDV0. activation, % at 11.2 µM. 650,000 tested, 1% active; in the data active means activation above about 4.9%
FBW7 activator = FBW7 E3 ligase activators, primary screen, biochemical, AlphaScreen, human. normalized activity (activation), % at 26.1 µM. AlphaScreen FBW7–phospho-cyclin E peptide binding, activator screen. AID 1259310, 2017. 650,000 tested, 0.13% active. F-box/WD repeat-containing protein 7 (Homo sapiens), Q969H0; in the data active means normalized activity above about 1.9%;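 further: purified mutant Fbw7 with reduced substrate affinity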
MITF inh = MITF inhibitors, primary screen, biochemical, AlphaScreen, human. Microphthalmia-associated transcription factor (Homo sapiens), O75030. AlphaScreen MITF homodimerization, bead proximity signal. inhibition, % at 2.6 µM. 650,000 tested, 0.91% active; in the data active means inhibition above about 50%
Target sequence (O75030 whole entry, looked up): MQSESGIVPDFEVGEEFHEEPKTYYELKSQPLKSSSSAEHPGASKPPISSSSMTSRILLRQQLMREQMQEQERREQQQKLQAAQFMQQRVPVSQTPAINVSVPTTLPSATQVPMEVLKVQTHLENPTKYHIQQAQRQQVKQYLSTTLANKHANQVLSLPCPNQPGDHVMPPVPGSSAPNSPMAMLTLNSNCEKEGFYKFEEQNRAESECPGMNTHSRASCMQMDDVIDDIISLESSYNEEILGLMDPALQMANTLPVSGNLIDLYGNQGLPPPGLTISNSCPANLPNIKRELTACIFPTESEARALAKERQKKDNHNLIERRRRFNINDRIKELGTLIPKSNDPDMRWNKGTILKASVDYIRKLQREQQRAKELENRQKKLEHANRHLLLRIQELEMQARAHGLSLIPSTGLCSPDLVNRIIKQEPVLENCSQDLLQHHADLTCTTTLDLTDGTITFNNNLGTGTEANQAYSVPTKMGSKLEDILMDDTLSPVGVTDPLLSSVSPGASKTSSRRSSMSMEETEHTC
TEAD-YAP block = TEAD-YAP interaction inhibition, primary screen, TEAD-YAP interaction inhibitor project, luminescence, HEK-TIYL cells. TEAD-Gal4/YAP UAS-luciferase luminescence. inhibition, % at 9.12 µM. 640,000 tested, 1.4% active; in the data active means inhibition above about 32%
A number is an active result.

Screening CN1/C(=C/c2cccc[n+]2C)C=Cc2ccccc21 returned GPR151 activ inactive, FBW7 activator inactive, MITF inh inactive and TEAD-YAP block 71.4.
`CC(CCc1ccccc1)N=Cc1c(O)[nH]c(=O)[nH]c1=O` (centres undefined) gave GPR151 activ inactive, FBW7 activator inactive, MITF inh inactive and TEAD-YAP block inactive.
For Cc1cc(Br)cc(C)c1NS(=O)(=O)c1cccc([N+](=O)[O-])c1 the results were GPR151 activ inactive, FBW7 activator inactive, MITF inh inactive and TEAD-YAP block inactive.
For CC[n+]1c(/C=C2\Sc3ccccc3N2CCO)ccc2cc(OC)ccc21 the results were GPR151 activ inactive, FBW7 activator inactive, MITF inh inactive and TEAD-YAP block 69.7.
Screening O=S(=O)(NCC(c1cccs1)S(=O)(=O)c1ccccc1)c1cccs1 (centres undefined) returned GPR151 activ inactive, FBW7 activator inactive, MITF inh inactive and TEAD-YAP block inactive.
For CCCOC(=O)c1ccc(Nc2nc(-c3ccc([N+](=O)[O-])cc3)nc3ccccc23)cc1 the results were GPR151 activ inactive, FBW7 activator inactive, MITF inh inactive and TEAD-YAP block inactive.
CCOC(CCNC(=O)Cc1c(C(=O)O)[nH]c2ccc(Cl)cc12)OCC was read as GPR151 activ inactive, FBW7 activator inactive, MITF inh inactive and TEAD-YAP block inactive.
Screening COCCSc1nsc(NC(=O)Nc2cccc(C(C)=O)c2)n1 returned GPR151 activ inactive, FBW7 activator inactive, MITF inh inactive and TEAD-YAP block 33.
`COc1ccc(Cc2cnc(NC(C)=O)s2)cc1` gave GPR151 activ inactive, FBW7 activator inactive, MITF inh inactive and TEAD-YAP block inactive.
For Cc1cccc(NC(c2ccc(C(F)(F)F)cc2)c2ccc3cccnc3c2O)n1 (centres undefined) the results were GPR151 activ inactive, FBW7 activator inactive, MITF inh inactive and TEAD-YAP block 77.
`O=C(Cc1ccc(Cl)cc1)Nc1ccc(CN2CCOCC2)cc1` gave GPR151 activ inactive, FBW7 activator inactive, MITF inh inactive and TEAD-YAP block inactive.
For CCCCN(CC)S(=O)(=O)c1cc(C(=O)Nc2ccc(Oc3ccccc3)cc2)ccc1F the results were GPR151 activ inactive, FBW7 activator inactive, MITF inh inactive and TEAD-YAP block 60.
`CC(=O)Nc1ccc(NS(=O)(=O)c2ccccc2[N+](=O)[O-])cc1` gave GPR151 activ inactive, FBW7 activator inactive, MITF inh inactive and TEAD-YAP block inactive.
CCOc1ccccc1OCCCNC(C)(C)C was read as GPR151 activ inactive, FBW7 activator inactive, MITF inh inactive and TEAD-YAP block inactive.
CC(C)OC(=O)CSC1=C(C#N)C(c2ccccc2)CC(=O)N1 (centres undefined) was read as GPR151 activ inactive, FBW7 activator inactive, MITF inh inactive and TEAD-YAP block 62.
For CCCS(=O)(=O)N1CCN(Cc2cccnc2)CC1 the results were GPR151 activ inactive, FBW7 activator inactive, MITF inh inactive and TEAD-YAP block inactive.
`O=C(CCNc1ccc(C(=O)NC2CCCCC2)cc1)c1ccccc1` gave GPR151 activ inactive, FBW7 activator inactive, MITF inh inactive and TEAD-YAP block inactive.
`Cc1ccc(OCCCN2CCNCC2)c([N+](=O)[O-])c1` gave GPR151 activ inactive, FBW7 activator inactive, MITF inh inactive and TEAD-YAP block inactive.
Cc1ccc2sc(-c3ccc(NC(=O)/C=C/C(=O)O)cc3)nc2c1 was read as GPR151 activ inactive, FBW7 activator inactive, MITF inh inactive and TEAD-YAP block 92.
`O=C(NC1CC1)c1ccc(-c2nc(Nc3ccc(Oc4ccccc4)cc3)c3ncn(-c4ccsc4)c3n2)cc1` gave GPR151 activ inactive, FBW7 activator inactive, MITF inh inactive and TEAD-YAP block inactive.
COc1ccc(-c2cn3nc(C)c(C)nc3n2)cc1 was read as GPR151 activ inactive, FBW7 activator inactive, MITF inh inactive and TEAD-YAP block 57.4.
Screening O=C(Nc1ccc2c(c1)OC(F)(F)O2)c1cc([N+](=O)[O-])ccc1Cl returned GPR151 activ inactive, FBW7 activator inactive, MITF inh inactive and TEAD-YAP block 68.
O=C1N=C(N2CCCC2)S/C1=C\C=C\c1ccccc1 was read as GPR151 activ inactive, FBW7 activator inactive, MITF inh inactive and TEAD-YAP block 78.
For COc1ccc2c(c1)OC(C)CN(CC(=O)N1CCC(c3ccccc3F)C1)C2 (centres undefined) the results were GPR151 activ inactive, FBW7 activator inactive, MITF inh inactive and TEAD-YAP block inactive.
`COc1ccc2c(c1)CC(c1nc3c(OCCN(C)C)cc(-c4cn[nH]c4)cc3s1)CO2` (centres undefined) gave GPR151 activ inactive, FBW7 activator inactive, MITF inh inactive and TEAD-YAP block 73.3.
Screening Nc1cc(N)nc(SCC(=O)NCCOc2ccccc2)n1 returned GPR151 activ inactive, FBW7 activator 2.2, MITF inh inactive and TEAD-YAP block inactive.
Screening NC(=O)C1CCN(Cc2ccc(Cl)cc2)CC1 returned GPR151 activ inactive, FBW7 activator inactive, MITF inh inactive and TEAD-YAP block inactive.
Screening O=C(c1ccccc1)c1ccc(OCCCCN2CCOCC2)cc1 returned GPR151 activ inactive, FBW7 activator inactive, MITF inh inactive and TEAD-YAP block inactive.
For O=C(/C=C/c1ccc(Cl)cc1)Nc1ccc2cn[nH]c2c1 the results were GPR151 activ inactive, FBW7 activator inactive, MITF inh inactive and TEAD-YAP block inactive.
For CN1CCN(c2cc(NCc3ccco3)c3c4c(onc24)-c2ccccc2C3=O)CC1 the results were GPR151 activ inactive, FBW7 activator inactive, MITF inh 56 and TEAD-YAP block inactive.
`O=C(NCc1ccncc1)c1ccc(OC2CCN(C3CCSCC3)CC2)cc1` gave GPR151 activ inactive, FBW7 activator inactive, MITF inh inactive and TEAD-YAP block inactive.
Screening COc1ccc(C2C(C(=O)Nc3cc(C)c(Cl)cc3OC)CCC(=O)N2c2ccc(OC)cc2)cc1 (centres undefined) returned GPR151 activ inactive, FBW7 activator inactive, MITF inh inactive and TEAD-YAP block inactive.
For CN1C(=O)CC(c2cn(Cc3ccccc3)c3ccccc23)C1=O (centres undefined) the results were GPR151 activ inactive, FBW7 activator inactive, MITF inh inactive and TEAD-YAP block inactive.
For COc1ccccc1C(NC(=O)C1CCCCC1)c1ccc2cccnc2c1O (centres undefined) the results were GPR151 activ inactive, FBW7 activator inactive, MITF inh inactive and TEAD-YAP block 61.
For Cc1cc(C(=O)Nc2ccc(Br)c(C)c2)n[nH]1 the results were GPR151 activ inactive, FBW7 activator inactive, MITF inh inactive and TEAD-YAP block inactive.
`c1ccc(Nc2nc(N3CCc4ccccc4C3)nc3c2ncn3C2CCCCC2)cc1` gave GPR151 activ inactive, FBW7 activator inactive, MITF inh inactive and TEAD-YAP block 32.
`O=C(CSc1ccncc1)N1CCC(c2[nH]ncc2-c2ccccc2)CC1` gave GPR151 activ inactive, FBW7 activator inactive, MITF inh inactive and TEAD-YAP block inactive.
Screening Cc1ccc(CCC(=O)Nc2ncc(Cc3ccccc3)s2)o1 returned GPR151 activ inactive, FBW7 activator inactive, MITF inh inactive and TEAD-YAP block 56.
`O=C(Nc1ccc2c(c1)CN(C(=O)C1CCOC1)CC2)c1ccccc1Cl` (centres undefined) gave GPR151 activ inactive, FBW7 activator inactive, MITF inh inactive and TEAD-YAP block 51.
